In all, about 5,500 compounds went through this assay and about 2,000 (36%) were called active. Roughly 18% stayed inconclusive and do not appear here. No stated cut-off is given here; in the data, active means normalized growth mostly below about 0.91 (no sharp cut-off); inconclusive means no clear call, values can overlap the other calls; inactive means mostly above about 0.92. Some of the results follow.
Experiment: chemical genetic growth profiling, strain panel (AID 1159580);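 further: tested at 20 µM; growth read once vehicle control cultures reached saturation at 30 °C; 1 = growth at the plate median or of vehicle wells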
Conditions: S. cerevisiae deletion strains, growth OD

Measured: normalized growth

CNC(=O)N(C)c1nnc(C(C)(C)C)s1
inactive: locus YAL013W, strain DEP1, stronger effect = lower value 1.01 | locus YAL021C, strain ccr4, stronger effect = lower value 0.935 | locus YAL026C, strain drs2, stronger effect = lower value 0.993 | locus YAL030W, strain snc1, stronger effect = lower value 1 | locus YBL061C, strain skt5, stronger effect = lower value 0.997 | locus YBR009C, strain hhf1, stronger effect = lower value 1.01 | locus YBR021W, strain FUR4, stronger effect = lower value 1.04 | locus YBR023C, strain chs3, stronger effect = lower value 0.994 | locus YBR171W, strain sec66, stronger effect = lower value 0.983 | locus YBR229C, strain ROT2, stronger effect = lower value 1.01 | locus YBR231C, strain swc5, stronger effect = lower value 1.02 | locus YBR279W, strain paf1, stronger effect = lower value 0.996 | locus YCL011C, strain gbp2, stronger effect = lower value 0.985 | locus YCL016C, strain dcc1, stronger effect = lower value 0.979 | locus YCL029C, strain bik1, stronger effect = lower value 1.01 | locus YCL069W, strain vba3, stronger effect = lower value 0.988 | locus YCR088W, strain abp1, stronger effect = lower value 0.988 | locus YDL005C, strain med2, stronger effect = lower value 0.982 | locus YDL035C, strain GPR1, stronger effect = lower value 1.02 | locus YDL040C, strain nat1, stronger effect = lower value 0.99 | locus YDL074C, strain BRE1, stronger effect = lower value 1.03 | locus YDL101C, strain DUN1, stronger effect = lower value 1.02 | locus YDL134C, strain PPH21, stronger effect = lower value 1.01 | locus YDL185W, strain tfp1, stronger effect = lower value 0.959 | locus YDL192W, strain arf1, stronger effect = lower value 1.01 | locus YDR001C, strain nth1, stronger effect = lower value 0.977 | locus YDR069C, strain doa4, stronger effect = lower value 0.988 | locus YDR101C, strain arx1, stronger effect = lower value 1.01 | locus YDR137W, strain rgp1, stronger effect = lower value 0.999 | locus YDR150W, strain NUM1, stronger effect = lower value 1.01 | locus YDR159W, strain sac3, stronger effect = lower value 1.03 | locus YDR162C, strain NBP2, stronger effect = lower value 1.01 | locus YDR195W, strain ref2 0.946 | locus YDR297W, strain sur2, stronger effect = lower value 1.02 | locus YDR318W, strain mcm21, stronger effect = lower value 1.02 | locus YDR334W, strain swr1, stronger effect = lower value 0.982 | locus YDR335W, strain msn5, stronger effect = lower value 0.995 | locus YDR388W, stronger effect = lower value 1.02 | locus YDR392W, strain spt3, stronger effect = lower value 1.02 | locus YDR502C, strain sam2, stronger effect = lower value 1.02 | locus YEL003W, strain gim4, stronger effect = lower value 0.989 | locus YEL037C, strain rad23, stronger effect = lower value 0.981 | locus YEL061C, strain CIN8 (second series), stronger effect = lower value 0.98 | locus YEL061C, strain CIN8, stronger effect = lower value 1.01 | locus YER015W, strain faa2, stronger effect = lower value 0.99 | locus YER016W, strain bim1, stronger effect = lower value 0.987 | locus YER110C, stronger effect = lower value 1.01 | locus YER111C, strain swi4, stronger effect = lower value 1 | locus YER155C, strain BEM2 (second series), stronger effect = lower value 1.02 | locus YER155C, strain BEM2, stronger effect = lower value 1.01 | locus YER167W, strain BCK2, stronger effect = lower value 1.02 | locus YFR010W, strain ubp6, stronger effect = lower value 0.969 | locus YGL078C, strain dbp3, stronger effect = lower value 1.01 | locus YGL086W, strain mad1, stronger effect = lower value 1.01 | locus YGL167C, strain pmr1, stronger effect = lower value 0.976 | locus YGL173C, strain kem1, stronger effect = lower value 1 | locus YGL227W, strain vid30, stronger effect = lower value 1 | locus YGL240W, strain doc1, stronger effect = lower value 1.03 | locus YGL248W, strain PDE1, stronger effect = lower value 1.01 | locus YGL253W, strain hxk2, stronger effect = lower value 0.991 | locus YGR078C, strain PAC10, stronger effect = lower value 1.02 | locus YGR135W, strain pre9, stronger effect = lower value 1.02 | locus YGR229C, strain SMI1, stronger effect = lower value 1.04 | locus YGR252W, strain gcn5, stronger effect = lower value 1.05 | locus YHR013C, strain ard1, stronger effect = lower value 0.972 | locus YHR027C, strain rpn1, stronger effect = lower value 0.993 | locus YHR030C, strain SLT2, stronger effect = lower value 1.01 | locus YHR079C, strain IRE1 (second series), stronger effect = lower value 1.03 | locus YHR094C, strain hxt1, stronger effect = lower value 1.01 | locus YHR129C, strain ARP1, stronger effect = lower value 0.998 | locus YHR142W, strain chs7, stronger effect = lower value 0.979 | locus YHR200W, strain rpn10, stronger effect = lower value 1.02 | locus YIL066C, strain RNR3, stronger effect = lower value 1.02 | locus YIL073C, strain SPO22, stronger effect = lower value 1.07 | locus YIL125W, strain kgd1, stronger effect = lower value 1.02 | locus YIR030C, strain dcg1, stronger effect = lower value 1.02 | locus YJL092W, strain hpr5, stronger effect = lower value 0.976 | locus YJL095W, strain BCK1 (second series), stronger effect = lower value 0.993 | locus YJL095W, strain BCK1, stronger effect = lower value 1.01 | locus YJL115W, strain asf1, stronger effect = lower value 0.973 | locus YJL129C, strain trk1, stronger effect = lower value 0.999 | locus YJL134W, strain LCB3, stronger effect = lower value 1.02 | locus YJL154C, strain vps35, stronger effect = lower value 0.976 | locus YJL164C, strain tpk1, stronger effect = lower value 0.998 | locus YJL166W, strain qcr8, stronger effect = lower value 1.02 | locus YJL168C, strain set2, stronger effect = lower value 1.02 | locus YJL187C, strain SWE1 (second series), stronger effect = lower value 1.01 | locus YJR043C, strain POL32, stronger effect = lower value 1.03

Reference: PubChem BioAssay AID1159580 (chemical genetic matrix, 2015)
